Experimental findings from PubChem BioAssay AID624169 (The Scripps Research Institute Molecular Screening Center, 2012) are described below.

In all, about 360,000 compounds went through this assay and about 2,400 (0.67%) were called active. Many of the other results were omitted from the sample, so actives are more common in it than they were. Unmarked numbers belong to inactive results.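 The calls were made as follows: active = activation above a run cutoff, the mean activation of all tested compounds plus 3 SD (cut at about 14% in these data); inactive = the rest.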

5-hydroxytryptamine receptor 2A (Mus musculus), sequence (P35363 whole entry, looked up): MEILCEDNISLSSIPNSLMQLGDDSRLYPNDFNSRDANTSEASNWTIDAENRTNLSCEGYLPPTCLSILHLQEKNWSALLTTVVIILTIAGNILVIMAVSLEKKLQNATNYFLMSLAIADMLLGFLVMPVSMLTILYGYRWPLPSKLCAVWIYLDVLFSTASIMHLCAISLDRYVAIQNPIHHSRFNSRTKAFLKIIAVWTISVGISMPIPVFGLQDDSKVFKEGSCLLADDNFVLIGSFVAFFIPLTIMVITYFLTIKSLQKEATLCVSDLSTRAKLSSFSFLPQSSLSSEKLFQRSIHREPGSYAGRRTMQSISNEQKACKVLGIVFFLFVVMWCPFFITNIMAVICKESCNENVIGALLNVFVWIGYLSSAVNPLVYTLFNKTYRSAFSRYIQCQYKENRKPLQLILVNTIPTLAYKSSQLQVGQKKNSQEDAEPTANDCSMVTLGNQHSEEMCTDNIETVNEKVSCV

This experiment has as its target 5-hydroxytryptamine receptor 2A (Mus musculus) (UniProt P35363). Put plainly: activation of mouse 5-HT2A receptor – cell-based, luminescence, primary screen (AID 624169).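 Also: 0% = plate median of compound wells and 100% = 30 µM serotonin.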 The conditions noted are these: CHO-K1 mHTR2A beta-arrestin complementation, at 7.6 µM, hits give high values, percent of 30 µM serotonin response.
As for `N#Cc1c(NC(=O)C2CCCO2)sc2c1CCCCC2` (stereo not drawn), the activation was 0.23%.

In the case of `CCCCn1c(N)c(N(CCOC)C(=O)c2sc3ccccc3c2Cl)c(=O)[nH]c1=O`, the activation is -2.4%. On to `CC1CCN(C(=O)COC(=O)c2cc(S(=O)(=O)N3CCOCC3)ccc2Cl)CC1`, for which the activation was -1.57%. As for `Cc1ccc(C(NC(=O)C2CCN(CCOc3ccc(Cl)cc3Cl)CC2)c2ccccn2)cc1` (stereo not drawn), the figure is -3.52%. With `COc1ccc(-c2cc(C(=O)N3CCN(Cc4ccc5c(c4)OCO5)CC3)on2)cc1OC`, the activation was -7.64%. Consider `O=C(NCc1ccccc1)c1ccc(CNc2c(N3CCCC3)c(=O)c2=O)cc1`, for which the activation is -2.51%. On to `O=C(COC(=O)CNC(=O)C1CCCCC1)NCc1ccccc1`, for which the activation is 4.87%.

With `CCCCN(C(=O)COc1ccc(NC(C)=O)cc1)C1CCS(=O)(=O)C1` (stereo not drawn), the activation was -2.25%. In the case of `CCC(C)c1ccc(O)c(/C=N/O)c1` (stereo not drawn) it was -3.25%; in that of `c1cnc(N2CCN(c3ccc4ccccc4n3)CC2)nc1`, -1.28%. As for `CCOc1ccc(/C=C/C(=O)OCC(=O)c2ccccc2OC)cc1OC`, the activation is -3.76%. In the case of `COc1ccc(OCCCC(=O)OC(C)C(=O)Nc2ccccc2[N+](=O)[O-])cc1` (stereo not drawn) it was 9.6%; in that of `O=C(Cc1ccsc1)N1CCN(S(=O)(=O)c2cc(C(F)(F)F)cc(C(F)(F)F)c2)CC1`, 16.3% (active); in that of `CSc1ccc(NC(=O)N2CC(C)OC(C)C2)cc1` (stereo not drawn), -3.29%. `CCN(CCn1cccn1)Cc1nc(-c2ccc(C(=O)OC)cc2)no1`: the activation is 2.48%. Take `Cc1ccc(Cn2cc(CN3CC(N4CCN(C)CC4)CS3(=O)=O)nn2)cc1` (stereo not drawn): the activation is -3.17%.

As for `Cc1[nH]c2ccccc2c1CCN(Cc1cccs1)C(=S)NC(C)(C)C`, the activation was 24.1% (active). As for `CCOCCOC(=O)C1=C(C)N(C)C(=O)NC1c1ccccc1F` (stereo not drawn), the figure is 1.37%; as for `Cc1cc(OCCN2CCCC2)cc(C(C)C)c1`, -5.99%; as for `Cc1cc(C=O)c(C)n1-c1ccc(NC2CCCCC2)c([N+](=O)[O-])c1`, 3.39%. As for `COC(=O)c1ccc(CSc2nncn2C)cc1`, the figure is 4.16%; as for `Cc1ccccc1-n1nc(SCC(=O)O)sc1=S`, -1.31%. Turning to `CCCCn1c(N)c(N(CC(C)C)C(=O)CSc2ccc([N+](=O)[O-])cc2)c(=O)[nH]c1=O`, the activation was 20.3% (active). In the case of `COc1ccc(NC(=O)C(NC(C)=O)C(=O)NCc2ccccc2Cl)cc1` (stereo not drawn) it was -1.72%; in that of `O=C(c1cccs1)n1nc(NCc2ccccc2)nc1NCc1ccccc1`, -1.74%; in that of `C/C(CC(=O)NC(C)(C)C)=N\NC(=O)c1ccco1`, 5.46%. In the case of `COc1ccccc1C(=O)NC(CCSC)C(=O)N1CCN(C(C)=O)CC1` (stereo not drawn) it was -3.47%; in that of `COc1ccc(/C(=N\O)c2nccc3cc(OC)c(OC)cc23)cc1OC`, 24.7% (active); in that of `COC(=O)c1ccc2nc(-c3ccccc3)c(Cc3ccc(OC)cc3C)n2c1`, -0.62%. In the case of `Cc1cccc(C)c1Cn1c(C)c(C(=O)NCc2cccc(Cl)c2)sc1=O` it was 0.95%; in that of `CCCCOCCCNC(=O)C[C@@H]1C[C@@]2(C(=O)OC)CCCCC=C2N(CCC2=CCCCC2)C1=O`, -1.53%. Regarding `CC(=O)Oc1ccc2c(=O)oc(-c3ccc([N+](=O)[O-])cc3)nc2c1`, the activation was 6.81%. Take `N#CC1=C(SCc2ccc(C#N)cc2)N=C(N)C(c2nc(-c3ccccc3)cs2)C12CCCCC2` (stereo not drawn): the activation was -0.07%. For the molecule `COc1ccc(Cn2c(=O)sc3ccccc32)cc1OC`, the activation is 8.35%. As for `COC(=O)Cn1nc(-c2ccccc2)c2cc(Cl)ccc21`, the figure is 18.3% (active); as for `CC[C@@H](C)[C@H](NC(=O)CCc1c(C)c2cc3c4c(oc3c(C)c2oc1=O)CCCC4)C(=O)O`, 6.8%. Regarding `COC(=O)c1ccccc1NC(=O)C1CCN(S(=O)(=O)c2cc(OC)ccc2OC)CC1`, the activation was -1.33%. In the case of `O=C(CNC(=O)c1cc(=O)[nH]c2ccccc12)Nc1ccc(F)c(F)c1` it was -0.64%; in that of `COc1ccc(N)cc1NC(=O)CN1CCOCC1`, -3.94%.

On to `O=C(NCCCN1CCN(c2ccccc2F)CC1)C1CCC(=O)N1C1CCCCC1` (stereo not drawn), for which the activation was 16.5% (active). Regarding `N#Cc1c(-c2ccc(F)cc2)cc(C2CC2)nc1SCC(=O)c1cccs1`, the activation was 4.09%. In the case of `O=C(COC(=O)/C=C/c1cccc(Cl)c1)NCCc1ccccc1` it was -2.95%; in that of `COc1ccc(C2/C(=C(/O)c3ccccc3)C(=O)C(=O)N2c2ncccn2)cc1OC` (stereo not drawn), -1.25%. `COc1ccccc1CNC(=O)[C@@H]1CCCN1C(=O)[C@@H]1Cc2ccccc2CN1C(=O)OC(C)(C)C`: the activation was -8.22%. In the case of `CN(C)[C@@H]1C(=O)C(C(N)=O)=C(O)[C@@]2(O)C(=O)C3=C(O)c4c(O)ccc(Cl)c4[C@@H](O)[C@H]3C[C@@H]12` it was 15.9% (active). For `Cc1cccc(CNC(=O)c2sc(=O)n(Cc3ccccc3C)c2C)c1`, the activation was -9.77%. As for `CCN(CC(=O)Nc1ccccc1OC)C(=O)Cn1cnc2ccccc2c1=O`, the figure is 2.03%. In the case of `COc1ccc(CNC(=O)c2ccc(NS(=O)(=O)c3ccc4[nH]c(=O)[nH]c4c3)cc2)cc1OC` it was 16.1% (active); in that of `CCOCCCN1C(=O)C2C(C(=O)Nc3ccc(OCC)cc3)C3C=CC2(O3)C1C(=O)NC1CCCCC1` (stereo not drawn), 6.26%; in that of `Cc1cccc(CN2CCN(C3CN(Cc4cn(Cc5ccccc5F)nn4)S(=O)(=O)C3)CC2)c1` (stereo not drawn), 7.98%. On to `O=C(CNCc1cccs1)Nc1cc(S(=O)(=O)N2CCCC2)ccc1Cl`, for which the activation is 17.4% (active).

For the molecule `N#Cc1c(NC(=O)CCCl)sc2c1CCCCC2`, the activation is 20% (active). Turning to `COc1ccccc1C(c1nnnn1CC1CCCO1)N1CCN(c2ccccc2)CC1` (stereo not drawn), the activation was -1.76%. Consider `CC(=O)Nc1ccc(S(=O)(=O)N2CCC(N(C)CCC(C)C)CC2)cc1`, for which the activation is 6.97%. In the case of `Cc1ccc2cc(CN(c3ccc(C)c(C)c3)S(C)(=O)=O)c(=O)[nH]c2c1` it was -0.92%. As for `CC(=O)c1ccc(OCC(=O)N(C)C2CCS(=O)(=O)C2)cc1` (stereo not drawn), the activation was 18.4% (active). With `COc1ccc(C(=O)OCC(=O)NC(=O)CCSc2ccccc2)cc1`, the activation was 1.32%. As for `CCCCN1C[C@H](c2ccc(Br)cc2)[C@@H](CC(=O)Nc2ccc(Br)cc2)C1=O`, the figure is 5.11%.
